# Test results reported in PubChem BioAssay (NCI).
# The panel holds about 83,000 compounds, 20% with a hit somewhere; the sample as a whole holds those more often.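 Method: cells in 96-well plates; compound added at one concentration; 48 h incubation; percent growth measured; values under 10 scored active.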 Unmarked numbers belong to inactive results. The source made the active and inactive calls.
# Tested on: HL-60(TB) leukemia
# Assay: NCI-60 one-dose screen, 48 h (100 = growth as untreated, 0 = no growth, -100 = all killed)
# Conditions: 10 µM unless noted
row,SMILES,growth
1,COCCn1cc(-c2nc(-c3cc4cccnc4n3C)cs2)c2cc(OC)ccc21,82.6%
2,COc1cc2c(c(OC)c1)C1c3ccccc3NC(=O)N1CC2 (centres undefined),-3.91% (active)
3,CCOC(=O)/C(O)=C(\C=N\C(=S)Nc1ccc(Cl)c(Cl)c1)C(=O)OCC,83.6%
4,C=C(C)[C@@H]1CC[C@]2(C(=O)N3CCN(C)CC3)CC[C@]3(C)[C@H](CC[C@@H]4[C@@]5(C)C/C(=C/c6cccnc6)C(=O)C(C)(C)[C@@H]5CC[C@]43C)[C@@H]12,-4.95% (active)
5,N#CCCCCCn1c2ccccc2c2c3c(c4c5ccccc5[nH]c4c21)C(=O)N(O)C3=O,-46% (active)
6,CN1CCN(c2nc(-c3csc(-c4cccs4)n3)cc3ccccc23)CC1,34.4%
7,COc1cc(/C=N/NC(=S)NNC(=S)NC2CCCCC2)cc(OC)c1OC,104%
8,Cc1cc(N2CCN(c3ccnc4cc(Cl)ccc34)CC2)nc(N2CCOCC2)n1,69.5%
9,CC(=O)Nc1ccc(CC#N)cc1Br,123%
10,CCC1C(=O)COC1=O (centres undefined),96.9%
11,Oc1ccc(C(c2ccc(O)cc2)C(Cl)(Cl)Cl)cc1,68.1%
12,CCOC(=O)C(C(=O)OCC)C(c1ccccc1)N1CCN(c2ccccc2)CC1 (centres undefined),97.7%
13,Nc1c(C(=O)Nc2ccccc2F)sc2nc3c(cc12)C(=O)CCC3,33.9%
14,O=C1C=C[C@]2(C[C@@H](c3cccc(C(F)(F)F)c3)O[C@@H](c3cccc(C(F)(F)F)c3)O2)O1,8.74% (active)
